# Test results taken from the supplement of paper PMC8728848.
# The entries come from a sample that favours the strongest signals as a whole.
# B1: AMA (Arum maculatun) (protein)
# chain: MAKLLLLLLLPAIVGLAVPRSAAAVGSNYMLSGETLNTDGRLTNGELTLIMQVDCNLVLYHGGWQSNTANNGRDCKLTLTDFGELVIKSGTGSTVWSSGSKQSMKGNYAAVVHPEGRLVIYGPSVFKINPSGAGLNGLPLRNIPLTNNMLFSGQVLYGDGTLSARNHKLVMQGDCNMVLYGGKYGWQSNTHGNGKYCFAMLTHKGELVIRDDDFKSVWSSKSSSKQGDYVFILQDDSLAIIYGPAVFSTGSKKMISMVTN
# Key:
# Test in all cases: glycan array binding signal (z-score within array); higher = stronger binding
# Settings in all cases: glycan notation: IUPAC condensed, linker removed
# [1] = molecular target: Fuc(a1-2)Gal(b1-3)GalNAc(b1-3)Gal
# Method in brief: (§1)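 The binding signal is a Z-score computed within each array and averaged over linkers. Arrays of the same protein sequence at different concentrations or buffers were also averaged together. Data originate from 3228 arrays in the Consortium for Functional Glycomics database, kept only where the protein sequence was available.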
# [2] = molecular target: Fuc(a1-2)Gal(b1-3)GlcNAc
# Method in brief: as §1
# [3] = molecular target: Fuc(a1-2)Gal(b1-3)GlcNAc(b1-3)Gal(b1-4)Glc
# Method in brief: as §1
# [4] = molecular target: Fuc(a1-2)Gal(b1-3)GlcNAc6S
# Method in brief: as §1
# [5] = molecular target: Fuc(a1-2)Gal(b1-4)Glc6S
# Method in brief: as §1
# [6] = molecular target: Fuc(a1-2)[Gal(a1-3)]Gal(b1-3)GalNAc
# Method in brief: as §1
# [7] = molecular target: Fuc(a1-2)[GalNAc(a1-3)]Gal(b1-3)GlcNAc(b1-6)GalNAc
# Method in brief: as §1
# [8] = molecular target: Fuc(a1-3)GlcNAc
# Method in brief: as §1
# [9] = molecular target: Gal(a1-3)Gal(b1-3)GlcNAc
# Method in brief: as §1
# [10] = molecular target: Gal(a1-3)Gal(b1-3)GlcNAc(b1-6)GalNAc
# Method in brief: as §1
# [11] = molecular target: Gal(a1-4)Gal(b1-3)GlcNAc(b1-2)Man(a1-3)[Gal(a1-4)Gal(b1-3)GlcNAc(b1-2)Man(a1-6)]Man(b1-4)GlcNAc(b1-4)GlcNAc
# Method in brief: as §1
# [12] = molecular target: Gal(a1-6)Glc
# Method in brief: as §1
# [13] = molecular target: Gal(b1-3)Gal(b1-4)GlcNAc
# Method in brief: as §1
# [14] = molecular target: Gal(b1-3)GlcNAc(b1-2)Man(a1-3)[Gal(b1-3)GlcNAc(b1-2)Man(a1-6)]Man(b1-4)GlcNAc(b1-4)GlcNAc
# Method in brief: as §1
# [15] = molecular target: Gal(b1-3)GlcNAc(b1-2)Man(a1-3)[GlcNAc(b1-4)][Gal(b1-3)GlcNAc(b1-2)Man(a1-6)]Man(b1-4)GlcNAc(b1-4)GlcNAc
# Method in brief: as §1
# [16] = molecular target: Gal(b1-3)GlcNAc(b1-3)Gal(b1-3)GlcNAc
# Method in brief: as §1
# [17] = molecular target: Gal(b1-3)[Neu5Ac(a2-6)]GlcNAc(b1-6)Gal(b1-4)Glc
# Method in brief: as §1
# [18] = molecular target: Gal(b1-4)GlcNAc(a1-6)Gal(b1-4)GlcNAc
# Method in brief: as §1
# [19] = molecular target: Gal(b1-4)GlcNAc(b1-2)Man(a1-3)Man(b1-4)GlcNAc(b1-4)GlcNAc
# Method in brief: as §1
# [20] = molecular target: Gal(b1-4)GlcNAc(b1-2)Man(a1-3)[Gal(b1-4)GlcNAc(b1-2)Man(a1-6)]Man(b1-4)GlcNAc(b1-4)GlcNAc
# Method in brief: as §1
# [21] = molecular target: Gal(b1-4)GlcNAc(b1-2)Man(a1-3)[Man(a1-6)]Man(b1-4)GlcNAc(b1-4)GlcNAc
# Method in brief: as §1
# [22] = molecular target: Gal(b1-4)GlcNAc(b1-3)Gal(b1-3)GalNAc
# Method in brief: as §1
# [23] = molecular target: Gal(b1-4)GlcNAc(b1-3)Gal(b1-4)GlcNAc(b1-3)GalNAc
# Method in brief: as §1
# [24] = molecular target: Gal(b1-4)GlcNAc(b1-3)Gal(b1-4)[Fuc(a1-3)]GlcNAc(b1-3)Gal(b1-4)[Fuc(a1-3)]GlcNAc
# Method in brief: as §1
# [25] = molecular target: Gal(b1-4)GlcNAc(b1-3)[Gal(b1-4)GlcNAc(b1-6)]Gal(b1-4)GlcNAc
# Method in brief: as §1
# [26] = molecular target: Gal(b1-4)GlcNAc(b1-3)[GlcNAc(b1-6)]Gal(b1-4)GlcNAc
# Method in brief: as §1
# [27] = molecular target: Gal(b1-4)GlcNAc(b1-6)[Gal(b1-3)]GalNAc
# Method in brief: as §1
# [28] = molecular target: Gal(b1-6)Gal
# Method in brief: as §1
# [29] = molecular target: Gal3S(b1-3)GlcNAc
# Method in brief: as §1
# [30] = molecular target: Gal3S(b1-4)Glc
# Method in brief: as §1
# [31] = molecular target: Gal3S6S(b1-4)GlcNAc
# Method in brief: as §1
# [32] = molecular target: GalNAc(a1-3)GalNAc
# Method in brief: as §1
# [33] = molecular target: GalNAc(b1-4)Gal(b1-4)Glc
# Method in brief: as §1
# [34] = molecular target: GalNAc3S(b1-4)GlcNAc
# Method in brief: as §1
# [35] = molecular target: GalNAc3S(b1-4)GlcNAc3S
# Method in brief: as §1
# [36] = molecular target: GalNAc3S(b1-4)[Fuc(a1-3)]GlcNAc
# Method in brief: as §1
# [37] = molecular target: GlcNAc(a1-4)Gal(b1-4)GlcNAc(b1-3)Gal(b1-4)GlcNAc
# Method in brief: as §1
# [38] = molecular target: GlcNAc(a1-4)Gal(b1-4)GlcNAc(b1-3)Gal(b1-4)[Fuc(a1-3)]GlcNAc(b1-3)Gal(b1-4)[Fuc(a1-3)]GlcNAc
# Method in brief: as §1
# [39] = molecular target: GlcNAc(b1-2)Man(a1-3)[GlcNAc(b1-2)Man(a1-6)]Man(b1-4)GlcNAc(b1-4)GlcNAc
# Method in brief: as §1
# [40] = molecular target: GlcNAc(b1-2)[GlcNAc(b1-4)]Man(a1-3)[GlcNAc(b1-2)Man(a1-6)]Man(b1-4)GlcNAc(b1-4)GlcNAc
# Method in brief: as §1
# [41] = molecular target: GlcNAc(b1-3)Gal
# Method in brief: as §1
# [42] = molecular target: GlcNAc(b1-3)Gal(b1-4)GlcNAc(b1-2)Man(a1-3)[GlcNAc(b1-3)Gal(b1-4)GlcNAc(b1-2)Man(a1-6)]Man(b1-4)GlcNAc(b1-4)[Fuc(a1-6)]GlcNAc
# Method in brief: as §1
# [43] = molecular target: GlcNAc6S(b1-3)Gal(b1-4)GlcNAc
# Method in brief: as §1
# [44] = molecular target: Kdn(a2-3)Gal(b1-3)GalNAc
# Method in brief: as §1
# [45] = molecular target: Man(a1-2)Man(a1-3)[Man(a1-2)Man(a1-6)]Man(a1-6)[Man(a1-3)[Man(a1-6)]Man(a1-6)]Man(b1-4)GlcNAc(b1-4)GlcNAc
# Method in brief: as §1
# [46] = molecular target: Man(a1-2)Man(a1-3)[Man(a1-6)]Man(a1-6)[Man(a1-2)Man(a1-3)]Man(b1-4)GlcNAc(b1-4)GlcNAc
# Method in brief: as §1
# [47] = molecular target: Man(a1-2)Man(a1-6)[Man(a1-3)]Man(a1-6)[Man(a1-2)Man(a1-2)Man(a1-3)]Man
# Method in brief: as §1
# [48] = molecular target: Man(a1-2)Man(a1-6)[Man(a1-3)]Man(a1-6)[Man(a1-2)Man(a1-2)Man(a1-3)]Man(b1-4)GlcNAc(b1-4)GlcNAc
# Method in brief: as §1
# [49] = molecular target: Man(a1-3)[Man(a1-6)]Man(a1-6)[Man(a1-2)Man(a1-3)]Man(b1-4)GlcNAc(b1-4)GlcNAc
# Method in brief: as §1
# [50] = molecular target: Man(a1-3)[Man(a1-6)]Man(a1-6)[Man(a1-3)]Man(b1-4)GlcNAc(b1-4)GlcNAc
# Method in brief: as §1
# [51] = molecular target: Man(a1-3)[Man(a1-6)]Man(b1-4)GlcNAc(b1-4)GlcNAc
# Method in brief: as §1
# [52] = molecular target: Neu5Ac(a2-3)Gal(b1-3)GlcNAc(b1-3)Gal(b1-3)GlcNAc
# Method in brief: as §1
# [53] = molecular target: Neu5Ac(a2-3)Gal(b1-3)[Fuc(a1-4)]GlcNAc
# Method in brief: as §1
# [54] = molecular target: Neu5Ac(a2-3)Gal(b1-3)[Fuc(a1-4)]GlcNAc(b1-3)Gal(b1-4)[Fuc(a1-3)]GlcNAc
# Method in brief: as §1
# [55] = molecular target: Neu5Ac(a2-3)Gal(b1-3)[Neu5Ac(a2-3)Gal(b1-4)]GlcNAc
# Method in brief: as §1
# [56] = molecular target: Neu5Ac(a2-6)Gal(b1-4)GlcNAc(b1-2)Man(a1-3)[GlcNAc(b1-2)Man(a1-6)]Man(b1-4)GlcNAc(b1-4)GlcNAc
# Method in brief: as §1
# [57] = molecular target: Neu5Ac(a2-6)Gal(b1-4)GlcNAc(b1-2)Man(a1-3)[Neu5Ac(a2-6)Gal(b1-4)GlcNAc(b1-2)Man(a1-6)]Man(b1-4)GlcNAc(b1-4)[Fuc(a1-6)]GlcNAc
# Method in brief: as §1
# [58] = molecular target: Neu5Gc(a2-8)Neu5Gc(a2-3)Gal(b1-4)GlcNAc
# Method in brief: as §1
# [59] = molecular target: Neu5Gc(a2-8)Neu5Gc(a2-3)Gal(b1-4)GlcNAc(b1-3)Gal(b1-4)GlcNAc
# Method in brief: as §1
# [60] = molecular target: Neu5Gc(a2-8)Neu5Gc(a2-6)Gal(b1-4)GlcNAc
# Method in brief: as §1
binder,measurement,setting,value
B1,glycan array binding signal (z-score),[1],-0.21
same,glycan array binding signal (z-score),[2],-0.176
same,glycan array binding signal (z-score),[3],-0.22
same,glycan array binding signal (z-score),[4],-0.207
same,glycan array binding signal (z-score),[5],-0.208
same,glycan array binding signal (z-score),[6],-0.211
same,glycan array binding signal (z-score),[7],-0.216
same,glycan array binding signal (z-score),[8],-0.221
same,glycan array binding signal (z-score),[9],-0.21
same,glycan array binding signal (z-score),[10],-0.216
same,glycan array binding signal (z-score),[11],5.86
same,glycan array binding signal (z-score),[12],-0.214
same,glycan array binding signal (z-score),[13],-0.208
same,glycan array binding signal (z-score),[14],3.15
same,glycan array binding signal (z-score),[15],-0.205
same,glycan array binding signal (z-score),[16],-0.207
same,glycan array binding signal (z-score),[17],-0.198
same,glycan array binding signal (z-score),[18],-0.215
same,glycan array binding signal (z-score),[19],-0.215
same,glycan array binding signal (z-score),[20],3.36
same,glycan array binding signal (z-score),[21],0.479
same,glycan array binding signal (z-score),[22],-0.219
same,glycan array binding signal (z-score),[23],-0.149
same,glycan array binding signal (z-score),[24],-0.209
same,glycan array binding signal (z-score),[25],-0.213
same,glycan array binding signal (z-score),[26],-0.227
same,glycan array binding signal (z-score),[27],-0.212
same,glycan array binding signal (z-score),[28],-0.208
same,glycan array binding signal (z-score),[29],-0.209
same,glycan array binding signal (z-score),[30],-0.211
same,glycan array binding signal (z-score),[31],-0.213
same,glycan array binding signal (z-score),[32],-0.209
same,glycan array binding signal (z-score),[33],-0.203
same,glycan array binding signal (z-score),[34],-0.22
same,glycan array binding signal (z-score),[35],-0.217
same,glycan array binding signal (z-score),[36],-0.216
same,glycan array binding signal (z-score),[37],-0.205
same,glycan array binding signal (z-score),[38],-0.201
same,glycan array binding signal (z-score),[39],6.01
same,glycan array binding signal (z-score),[40],7.69
same,glycan array binding signal (z-score),[41],-0.211
same,glycan array binding signal (z-score),[42],2.21
same,glycan array binding signal (z-score),[43],-0.202
same,glycan array binding signal (z-score),[44],-0.207
same,glycan array binding signal (z-score),[45],3.87
same,glycan array binding signal (z-score),[46],3.3
same,glycan array binding signal (z-score),[47],-0.213
same,glycan array binding signal (z-score),[48],4.91
same,glycan array binding signal (z-score),[49],8.56
same,glycan array binding signal (z-score),[50],4.09
same,glycan array binding signal (z-score),[51],3.64
same,glycan array binding signal (z-score),[52],-0.204
same,glycan array binding signal (z-score),[53],-0.218
same,glycan array binding signal (z-score),[54],-0.226
same,glycan array binding signal (z-score),[55],0.441
same,glycan array binding signal (z-score),[56],0.845
same,glycan array binding signal (z-score),[57],0.863
same,glycan array binding signal (z-score),[58],-0.22
same,glycan array binding signal (z-score),[59],-0.215
same,glycan array binding signal (z-score),[60],-0.211
